Assay outcomes (PubChem BioAssay)
KDM5B inhibitor: Primary screen for KDM5B Histone Demethylases FDH-coupled qHTS | KDM5B demethylase, FDH-coupled NADH fluorescence (FDH is formaldehyde dehydrogenase) | AID 1347165, 2019 | Potency, µM (doses to about 57.7 µM), most hits filed as inhibitors | 220,000 compounds, 2.6% hits; active = well fitted inhibition curve with a large enough effect; also: 0% is about no effect; nearly all actives have a fitted effect of over 70% in size
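Measured: NADH fluorescence change, 30 min, RT. System: KDM5BΔAP 200 nM final, H3K4me3 peptide, α-KG, Fe(II), ascorbate, NAD⁺ plus FDH, pH 7.5 HEPES. Compounds: titrated, 10 min pre-incubation with enzyme.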
An asterisk follows results filed as active; i = inactive. This excerpt belongs to a sample that is enriched for hits. Potency is read from the fitted curve at half-maximal effect.

SMILES | KDM5B inhibitor
COC(=O)C1=C(C)OC(=O)C1(NC(=O)c1ccccc1)C(F)(F)F (configuration not stated) | i
Cn1c(=O)[nH]c(=O)c2c1nc(NCc1ccccc1Cl)n2CCCc1ccccc1 | i
O=C(NCCc1noc(C2CC2)n1)C1(c2ccccc2)CC1 | i
Cc1cc(NCCCNc2ccccc2)nc(-c2cccnc2)n1 | i
COc1ccc(-c2cnc(C)o2)cc1S(=O)(=O)Nc1cccc(Br)c1 | i
CN(C)Cc1nnc(C2CC(Nc3cncc(C(=O)N(C)C)n3)C2)n1C (configuration not stated) | 28µM*
COc1ccccc1-c1ccnc(N[C@H]2CO[C@H]3[C@@H]2OC[C@@H]3NC(=O)Nc2cccc(C(F)(F)F)c2)n1 | i
CCc1ccc(OCC(=O)Nc2ccc3oc(C)nc3c2)cc1 | i
O=C(CCc1nc2ccccc2[nH]1)N1CCCC(Cc2noc(-c3ccccc3)n2)C1 (configuration not stated) | i
CN1CCN(C(=O)C(C)(C)Oc2nn(CC3CC3)c3ccc(CN4CCCC4)cc23)CC1 | 35µM*
CC(C)c1ccccc1NC(=O)c1csc2c1CCCC2 | i
C=CCNC(=O)c1ccccc1N | i
CC1(CNc2ccccc2)COc2ccc(C(=O)NCc3ccc(F)cc3)cc2N1 (configuration not stated) | 32µM*
CN(C)CCn1c(=O)n(CC(=O)O)c(=O)c2c3c(sc21)COC(C)(C)C3 | i
CCOc1ccc(NC(=O)Cc2c[nH]c3ccccc23)cc1 | i
Cc1ccc2nc(C)cc(C(=O)NCc3ccc4c(c3)OCO4)c2c1 | i
O=C(Cc1ccc2c(c1)OCO2)N1CCNc2cnc(Nc3cccc(C(F)(F)F)c3)nc2C1 | 14µM*
C=CCCC(CN1CCCOCC1)Oc1nccc(N(C)CC)n1 (configuration not stated) | i
Cc1ccc(NC(=O)c2cc3n(n2)CC(c2ccc(Cl)cc2)OC3)cc1 (configuration not stated) | 20µM*
CCCNc1c(NC(=O)Nc2ccc(Cl)cc2)c(=O)oc2ccccc12 | i
Cc1cc2cc(-c3c(C)noc3C)nc(NC3CC3)c2o1 | i
COc1ccccc1CC(=O)Oc1ccc2c(c1)OCO2 | i
Cc1ccc(C2CC(=O)Nc3cc4c(cc32)OCO4)cc1Br (configuration not stated) | i
CCCCN(CC)C(=O)c1cc2c(C)cc(C)c(C)c2[nH]1 | i
CCOc1ccc(-c2cc3c(=O)n(CCNC(=O)c4ccccc4OC)ccn3n2)cc1 | 32µM*
SMILES | KDM5B inhibitor
Cc1ccc(S(=O)(=O)N2CCCC(CCC(=O)N3CCOCC3)C2)cc1 (configuration not stated) | i
O=C(CC1CCN(C(=O)Nc2cccc(F)c2)C1)NC1CC1 (configuration not stated) | i
CCc1noc(-c2cccn3c(CNC(=O)c4ccccc4Cl)nnc23)n1 | 28µM*
O=C1CC(N2CCOCC2)C=C1Nc1ccccc1 (configuration not stated) | i
CCCCCCc1ccc(C(=O)Nc2ccc(C)cc2)cc1 | i
CCCNC(=O)c1ccccc1NC(=O)Cn1cnc2c1c(=O)n(C)c(=O)n2C | i
O=C(CC1CCCCC1)NCc1nnc2cc(-c3nc(C4CC4)no3)ccn12 | 14µM*
O=[N+]([O-])c1ccc2nonc2c1Nc1cc(Cl)ccc1Cl | i
O=C(O)CS(=O)(=O)Cc1ccc(Cl)cc1 | i
COc1ccc(OC2CN(Cc3ccc(NC(C)=O)cc3)C2)cc1 | i
Cc1nn2c(c1-c1ccccc1N1CCCC1)N(C(=O)C1CCOCC1)CCC2 | 28µM*
CCC(C(=O)NCc1cc(C)ccc1OC)c1ccccc1 (configuration not stated) | i
CN1CCN(C(=O)C2(C)CCCc3cnc(Nc4ccccc4)nc32)CC1 (configuration not stated) | i
Cc1cc(N2CCN(S(=O)(=O)c3ccc(C(F)(F)F)cc3)CC2)nc(C(C)C)n1 | i
COc1cccc(CN2CCc3nn(C)c(=O)n3CC2)n1 | i
COC(=O)c1ccc(COC(=O)COc2ccc(C#N)cc2)o1 | i
CCN(CC)C(=O)CCc1c(C)nn(-c2cccc(C)c2)c1Oc1ccc(F)cc1F | i
CCN1CCN(C(=O)NC(c2ccc(C)c(F)c2)C(Cl)(Cl)Cl)CC1 (configuration not stated) | i
